Test results published in PubChem BioAssay (NCI).
This is part of a sample that, as a whole, favours compounds with a hit. Of some 83,000 tested, about 20% had one in any assay.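 The test compound was applied at a single concentration to cells in 96-well plates for 48 hours, and percent growth was recorded.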 The source made the active and inactive calls. The calls were made as follows: active = growth percent below 10; inactive = the rest.

Each compound was assayed on HS 578T breast (assay: NCI-60 one-dose screen, 48 h (100 = growth as untreated, 0 = no growth, -100 = all killed)). Details: 10 µM.

Structure (SMILES)	growth
CCOC(=O)C1=C(C)NC(SCc2nnc(-c3ccc(Cl)cc3)o2)=NC1c1ccc(Cl)cc1 (stereo unspecified)	83.7% (inactive)
O=Cc1ccc2nc(C(Cl)(Cl)Cl)ccc2c1	102% (inactive)
CCCc1n(Cc2ccc3ccccc3c2)c2ccccc2[n+]1Cc1ccc2ccccc2c1	-8.47% (active)
CC(CN1CCN(CCOCCO)CC1)CN1c2ccccc2Sc2ccc(Cl)cc21 (stereo unspecified)	60.6% (inactive)
Clc1ccc(Nc2ncnc3c2sc2ncccc23)c(Cl)c1	95.8% (inactive)
COc1ccc(/C=C(/C(=O)N2CCN(c3ccccc3)CC2)c2cc(OC)c(OC)c(OC)c2)cc1O	39.1% (inactive)
C#CCNC(=S)N/N=C(\C)c1ccccn1	70.2% (inactive)
CC(C)NC(=O)OCC#CCOC(=O)NC(C)C	115% (inactive)
Cc1cc(C)c2c(n1)sc1c(Nc3ccc(Cl)cc3Cl)ncnc12	90.7% (inactive)
CCCCn1cnc(-c2cc(-c3ccccc3)cc(C(F)(F)F)c2)n1	101% (inactive)
O=C1c2ccccc2C(=O)c2c1oc1ccc3ccccc3c21	85.7% (inactive)
COC1=CC(c2ccc[nH]2)=N/C1=C\c1[nH]c(C)c(C(=O)CCCCCCCCC(=O)O[C@H]2CC[C@H]3C4CCc5cc(O)ccc5C4CC[C@]23C)c1C (stereo partly specified)	10.7% (inactive)
CCSc1ccc([C@@H]2[C@@H](N)C(=O)N2c2cc(OC)c(OC)c(OC)c2)cc1	34.5% (inactive)
COc1ccc2[nH]cc(C(c3ccc(Cl)cc3)N3CCCC3)c2c1 (stereo unspecified)	86.3% (inactive)
Oc1[nH]c2ccc(Cl)cc2c1/C=c1/ccc2c(c1)N=C(c1ccc(F)cc1)N=2	68.1% (inactive)
COc1cc(-c2csc(NC(=O)Nc3cccc(C(F)(F)F)c3)n2)cc(OC)c1OC	71.2% (inactive)
O=C(Cc1ccc(Nc2ccnc(C(F)(F)F)c2)cc1)N/N=C/c1ccccc1O	102% (inactive)
COc1ccc2nc(C)cc(Nc3ccccc3O)c2c1	-3.7% (active)
C[C@]12CCc3nc(Nc4ccc(O)cc4)sc3C1=CC[C@@H]1[C@@H]2CC[C@]2(C)/C(=N/NC(N)=S)CC[C@@H]12	-4.57% (active)

Structure (SMILES)	growth
CN(C)CCOc1nc2c3cccnc3cc(-c3cccc(Cl)c3)c2c2ncccc12	43.1% (inactive)
Oc1[nH]c2ccccc2c1/C=c1/ccc2c(c1)N=C(c1ccc(C(F)(F)F)cc1)N=2	49.1% (inactive)
COc1ccc(/C(=C\c2ccc3c(c2)OCO3)C(=O)Nc2nc3ccc(F)cc3s2)cc1OC	104% (inactive)
O=C(Nc1ccccc1Cl)Oc1ccc2ccccc2c1	115% (inactive)
Nc1nc2c(c3ncccc13)C(c1ccccc1)Cc1ncccc1-2 (stereo unspecified)	87.2% (inactive)
COc1ccccc1NC(=O)OCC12COCN1COC2	110% (inactive)
COc1cc2c(cc1C)NC(=O)/C2=C\c1c[nH]c2ccccc12	75.2% (inactive)
C=C(C)[C@@H]1CC[C@]2(C)[C@H](CC=C3[C@@H]4C[C@](C)(C(=O)N5CCN(C)CC5)CC[C@]4(C)CC[C@]32C)[C@@]1(C)CCC#N	81.4% (inactive)
COc1ccc(NC(=O)/C=C/c2ccc(Cl)c(Cl)c2)cn1	92.6% (inactive)
CC(C)c1[nH]ncc1-c1nc2ccc3[nH]ncc3c2c2c1CCCC2	-1.07% (active)
COc1ccc(NC(=O)c2ccc(C(F)(F)F)nc2Nc2ccc(Cl)cc2C)cc1Cl	10.8% (inactive)
NCCCOc1cc2ccccc2cc1C(=O)NCCCOc1cc2ccccc2cc1C(=O)Nc1ccc(Cl)cc1O	14.5% (inactive)
C/C=C(\C)C(C(=O)NC1CCCCC1)N(C(=O)C1CCc2cc(F)ccc2O1)c1ccc([N+](=O)[O-])cc1 (stereo unspecified)	80.2% (inactive)
O=C(Cn1nncc1CN1C(=O)CSC1=O)Nc1ccc(F)cc1	97.6% (inactive)
CCC(C)C1NC(=O)c2nc(oc2-c2ccccc2)-c2csc(n2)-c2csc(n2)-c2nc(oc2C)-c2coc(n2)CNC(=O)C(C(C)CC)NC1=O (stereo unspecified)	-57.3% (active)
C=CCn1c(C)nc2cc(Nc3nc(N4CCCC4)nc4nc[nH]c34)ccc21	-0.0485% (active)
Clc1ccc(Nc2ncnc3c2sc2ncccc23)cc1	86.8% (inactive)
Cc1ccc(NC(=O)c2nc(S(C)(=O)=O)oc2-c2ccc(F)cc2)cc1Nc1ccc2ncn(C)c(=O)c2c1	106% (inactive)
CCCCNCC(O)c1cc(-c2ccc(C(F)(F)F)cc2)nc(-c2ccc(C(F)(F)F)cc2)c1 (stereo unspecified)	-57.8% (active)

Each compound was assayed on NCI/ADR-RES ovarian in the same assay as above. Details: 10 µM unless noted.

Structure (SMILES)	growth
CCOC(=O)C1=C(C)NC(SCc2nnc(-c3ccc(Cl)cc3)o2)=NC1c1ccc(Cl)cc1 (stereo unspecified)	69.9% (inactive)
O=Cc1ccc2nc(C(Cl)(Cl)Cl)ccc2c1	105% (inactive)
CCCc1n(Cc2ccc3ccccc3c2)c2ccccc2[n+]1Cc1ccc2ccccc2c1	79.4% (inactive)
CC(CN1CCN(CCOCCO)CC1)CN1c2ccccc2Sc2ccc(Cl)cc21 (stereo unspecified)	68.7% (inactive)
Clc1ccc(Nc2ncnc3c2sc2ncccc23)c(Cl)c1	15% (inactive)
COc1ccc(/C=C(/C(=O)N2CCN(c3ccccc3)CC2)c2cc(OC)c(OC)c(OC)c2)cc1O	3.09% (active)
C#CCNC(=S)N/N=C(\C)c1ccccn1	8.45% (active)
CC(C)NC(=O)OCC#CCOC(=O)NC(C)C	109% (inactive)
Cc1cc(C)c2c(n1)sc1c(Nc3ccc(Cl)cc3Cl)ncnc12	17.9% (inactive)
CCCCn1cnc(-c2cc(-c3ccccc3)cc(C(F)(F)F)c2)n1	103% (inactive)
O=C1c2ccccc2C(=O)c2c1oc1ccc3ccccc3c21	79.4% (inactive)
COC1=CC(c2ccc[nH]2)=N/C1=C\c1[nH]c(C)c(C(=O)CCCCCCCCC(=O)O[C@H]2CC[C@H]3C4CCc5cc(O)ccc5C4CC[C@]23C)c1C (stereo partly specified)	68.3% (inactive)
CCSc1ccc([C@@H]2[C@@H](N)C(=O)N2c2cc(OC)c(OC)c(OC)c2)cc1	3.99% (active)
COc1ccc2[nH]cc(C(c3ccc(Cl)cc3)N3CCCC3)c2c1 (stereo unspecified)	97.9% (inactive)
Oc1[nH]c2ccc(Cl)cc2c1/C=c1/ccc2c(c1)N=C(c1ccc(F)cc1)N=2	44.3% (inactive)
COc1cc(-c2csc(NC(=O)Nc3cccc(C(F)(F)F)c3)n2)cc(OC)c1OC	26.5% (inactive)
O=C(Cc1ccc(Nc2ccnc(C(F)(F)F)c2)cc1)N/N=C/c1ccccc1O	23.8% (inactive)
COc1ccc2nc(C)cc(Nc3ccccc3O)c2c1	46.9% (inactive)
C[C@]12CCc3nc(Nc4ccc(O)cc4)sc3C1=CC[C@@H]1[C@@H]2CC[C@]2(C)/C(=N/NC(N)=S)CC[C@@H]12	15% (inactive)

Structure (SMILES)	growth
CN(C)CCOc1nc2c3cccnc3cc(-c3cccc(Cl)c3)c2c2ncccc12	18.7% (inactive)
Oc1[nH]c2ccccc2c1/C=c1/ccc2c(c1)N=C(c1ccc(C(F)(F)F)cc1)N=2	69.1% (inactive)
COc1ccc(/C(=C\c2ccc3c(c2)OCO3)C(=O)Nc2nc3ccc(F)cc3s2)cc1OC	123% (inactive)
O=C(Nc1ccccc1Cl)Oc1ccc2ccccc2c1	101% (inactive)
Nc1nc2c(c3ncccc13)C(c1ccccc1)Cc1ncccc1-2 (stereo unspecified)	67.7% (inactive)
COc1ccccc1NC(=O)OCC12COCN1COC2	107% (inactive)
COc1cc2c(cc1C)NC(=O)/C2=C\c1c[nH]c2ccccc12	77% (inactive)
C=C(C)[C@@H]1CC[C@]2(C)[C@H](CC=C3[C@@H]4C[C@](C)(C(=O)N5CCN(C)CC5)CC[C@]4(C)CC[C@]32C)[C@@]1(C)CCC#N	75.6% (inactive)
COc1ccc(NC(=O)/C=C/c2ccc(Cl)c(Cl)c2)cn1	1.03% (active)
CC(C)c1[nH]ncc1-c1nc2ccc3[nH]ncc3c2c2c1CCCC2	66.1% (inactive)
COc1ccc(NC(=O)c2ccc(C(F)(F)F)nc2Nc2ccc(Cl)cc2C)cc1Cl	13.3% (inactive)
NCCCOc1cc2ccccc2cc1C(=O)NCCCOc1cc2ccccc2cc1C(=O)Nc1ccc(Cl)cc1O	29.2% (inactive)
C/C=C(\C)C(C(=O)NC1CCCCC1)N(C(=O)C1CCc2cc(F)ccc2O1)c1ccc([N+](=O)[O-])cc1 (stereo unspecified)	85.7% (inactive)
O=C(Cn1nncc1CN1C(=O)CSC1=O)Nc1ccc(F)cc1	97.6% (inactive)
CCC(C)C1NC(=O)c2nc(oc2-c2ccccc2)-c2csc(n2)-c2csc(n2)-c2nc(oc2C)-c2coc(n2)CNC(=O)C(C(C)CC)NC1=O (stereo unspecified)	12.3% (inactive)
C=CCn1c(C)nc2cc(Nc3nc(N4CCCC4)nc4nc[nH]c34)ccc21	94.7% (inactive)
Clc1ccc(Nc2ncnc3c2sc2ncccc23)cc1	19.1% (inactive)
Cc1ccc(NC(=O)c2nc(S(C)(=O)=O)oc2-c2ccc(F)cc2)cc1Nc1ccc2ncn(C)c(=O)c2c1	96.2% (inactive)
CCCCNCC(O)c1cc(-c2ccc(C(F)(F)F)cc2)nc(-c2ccc(C(F)(F)F)cc2)c1 (stereo unspecified)	-53.9% (active)
